The supplement of paper PMC7156485
± gives the standard deviation of the averaged measurements.

System: TDF
Assay: cell number relative to DMSO (% of DMSO); higher = more cells (less growth inhibition / toxicity)
Conditions: concentration: 10 µM; 24 h
Procedure, shortened: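 Cells were seeded at 800 per well in 384-well plates with RPMI containing 10% FBS; both HCC1569 and TDF lines were used. Compounds were added at 10 µM for 24 h at 37 °C, in triplicate, before fixation in 3.7% formaldehyde and staining with a rabbit anti-H1.0 antibody, an AlexaFluor 647 secondary and DAPI. H1.0 nuclear intensity or cell number is reported as percent of the plate control using the median of replicates, and HCC1569 values were smoothed for positional effects.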
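Also: TDF denotes transformed human dermal fibroblasts of mesenchymal origin.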

First: N#CC(=C1Nc2ccccc2S1)c1ccnc(NCCc2cccnc2)n1 [JNK Inhibitor V]
Second: O=c1sn(-c2cccc3ccccc23)c(=O)n1Cc1ccccc1 [4-benzyl-2-(1-naphthyl)-1,2,4-thiadiazolidine-3,5-dione]
The cell number of the first is lower: 87.4 for the first, 90.9 for the second.

First: Cc1ccccc1C(C(=O)NC1CCCCC1)N(C(=O)Cn1ccnc1C)c1cccc(F)c1 (stereo not given)
Second: CS(=O)(=O)O.CSc1ccc2c(c1)C(N1CCN(C)CC1)Cc1ccccc1S2 (stereo not given) [Methiothepin mesylate]
The cell number of the first is higher: 106 for the first, 102 for the second.

Compared with `Cc1ccccc1N1C(=O)c2cc(S(N)(=O)=O)c(Cl)cc2NC1C` (stereo not given) [Metolazone], `O=C1c2ccccc2-c2n[nH]c3cccc1c23` [JNK Inhibitor II] is higher in cell number: 110 for the first, 112 for the second.

Going from `CCOC(=O)[C@H](CCc1ccccc1)N[C@@H](C)C(=O)N1C(=O)N(C)C[C@H]1C(=O)O.Cl` to `CN(C)CCOC(C)(c1ccccc1)c1ccccn1.O=C(O)CCC(=O)O` (stereo not given) [Doxylamine succinate], the cell number rises from 99.6 to 101.

Compared with `CC(C)=CCCC(C)=CCCC(C)=CCCC(C)=CCCC(C)=CCCC(C)=CCCC(C)=CCCC(C)=CCCC(C)=CCO` [Solanesol], `CCCCCC(O)C=CC=CC=CC(O)CC=CCCCC(=O)O` [8(S),15(S)-DIHETE all trans] is lower in cell number: 97.8 for the first, 96.5 for the second.

Going from `CNCCCC1c2ccccc2C=Cc2ccccc21.Cl` [Protriptyline hydrochloride] to `CN(Cc1ccc(C(C)(C)C)cc1)Cc1cccc2ccccc12` [Butenafine], the cell number falls from 99.5 to 92.9.

Compared with `CCN(CC)CC(=O)Nc1c(C)cccc1C.Cl` [Lidocaine hydrochloride], `CC(N)(Cc1ccc(O)cc1)C(=O)O` (racemic) [DL-alpha-Methyl-p-tyrosine] is higher in cell number: 101 for the first, 117 for the second.

Going from `Cc1ccc(NC2=CC(=O)c3sc(C)nc3C2=O)cc1` to `COc1ccc(/C=C2\COc3ccc(C)cc3C2=O)cc1O`, the cell number rises from 14.5 to 28.

Compared with `O=C(Nc1cccc2c(=O)cc(-c3nn[nH]n3)oc12)c1ccc(OCCCCc2ccccc2)cc1` [Pranlukast], `Nc1nc(N)c2nc(CNc3ccc(C(=O)NC(CCC(=O)O)C(=O)O)cc3)cnc2n1` (stereo not given) [Aminopterin] is lower in cell number: 110 for the first, 87.6 for the second.

Going from `NC1CONC1=O` [L-Cycloserine] to `C=C1NC(=O)C2=C(CCSC2)N1`, the cell number falls from 102 ± 2.1 to 99.5.

First: CC(C)C(CO)Nc1nc(Nc2cc(N)cc(Cl)c2)c2ncn(C(C)C)c2n1 (stereo not given)
Second: Nc1nc(Nc2ccc(S(N)(=O)=O)cc2)nn1C(=S)Nc1c(F)cccc1F [Cdk1/2 Inhibitor III]
The cell number of the first is higher: 45.9 for the first, 14.2 for the second.

First: COc1cc(C(O)C(=O)O)ccc1O (racemic)
Second: Cc1ccc(C(=O)c2cc(O)c(O)c([N+](=O)[O-])c2)cc1 [Tolcapone]
The cell number of the first is higher: 109 for the first, 92.1 for the second.

Compared with `O=C(C=CC=Cc1ccc2c(c1)OCO2)N1CCCCC1` [Piperine], `CC1(COc2ccc(CC3SC(=O)NC3=O)cc2)CCCCC1` (stereo not given) [Ciglitizone] is higher in cell number: 97 for the first, 105 for the second.

Compared with `CC1OC(OC2C(Oc3cc(O)c4c(=O)cc(-c5ccc(O)cc5)oc4c3)OC(CO)C(O)C2O)C(O)C(O)C1O` (stereo not given) [Rhoifolin], `COc1cc(C2c3cc4c(cc3C(OC3OC5COC(C)OC5C(O)C3O)C3COC(=O)C23)OCO4)cc(OC)c1O` (stereo not given) [Etoposide] is lower in cell number: 112 for the first, 42.1 ± 4.8 for the second.

Going from `COc1cc2c[n+](C)c3c4cc5c(cc4ccc3c2cc1OC)OCO5.[Cl-]` to `Cc1[nH]ccc2c1[nH]c1cc(=O)ccc12.Cl.O.O`, the cell number rises from 34.7 to 94.7.

Compared with `CC1COc2c(N3CCN(C)CC3)c(F)cc3c(=O)c(C(=O)O)cn1c23` (stereo not given) [Levofloxacin], `COc1c(N2CC3CCCNC3C2)c(F)cc2c(=O)c(C(=O)O)cn(C3CC3)c12.Cl` (stereo not given) [Moxifloxacin.HCl] is higher in cell number: 100 for the first, 122 for the second.

First: O=C(Nc1cccc(Nc2nccc(Nc3cccc(C(F)(F)F)c3)n2)c1)C1CC1 [Aurora Kinase Inhibitor III]
Second: COC(=O)C1C(O)CCC2CN3CCc4c([nH]c5ccccc45)C3CC21.Cl (stereo not given) [Yohimbine hydrochloride]
The cell number of the first is lower: 35.8 ± 3.4 for the first, 113 for the second.

Compared with `CCCCCC=CCC=CCC=CCC1OC1CCCC(=O)O` (stereo not given) [5,6-Epoxyeicosatrienoic acid], `CCCCCCCCCC(=O)O` [Decanoic acid] is lower in cell number: 108 for the first, 95.3 for the second.

Going from `Cc1c(O)cc2c(c1C)OC(C)(CCCC(C)CCCC(C)CCCC(C)C)CC2` [D-γ-Tocopherol] to `CCCCCC#CCC#CCC#CCC#CCCCC(=O)O` [5,8,11,14-Eicosatetraynoic acid], the cell number falls from 98.7 to 86.7.

`O=S1(=O)CCN(CN2CCS(=O)(=O)NC2)CN1` and `CCOC([O-])=Nc1c[n+](N2CCOCC2)no1` [Molsidomine] are within error of each other in cell number: 99.3 for the first, 96.4 ± 7.5 for the second.
